WT yeast gro inh: growth inhibition of WT yeast, mitochondrial fusion screen; mitochondrial fusion phenotypic screen, WT strain; inhibition, % at 10 µM; 2.1% of 190,000 active; in the data active means inhibition above about 58%; tested in S. cerevisiae
HCT116 PTEN-null: growth suppressors of cells with PTEN tumor suppressor deletion. viability, % at 10 µM. 1.2% of 140,000 active. AID 827. HCT116 PTEN-null viability, CellTiter-Glo, 60 h; hits give low values;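 active means viability at or below a set limit, 4 SD under the median of all tested compounds, cut at about 3.7% in these data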;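 further: PTEN knockout HCT116 line with beta catenin targeted HCT116 as companion control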
hDAT+cocaine: human DAT dopamine uptake with cocaine, either direction; LLC-PK1 hDAT cells, [14C]-dopamine uptake with cocaine IC80; actives deviate in either direction; B-score at 10 µM; Q01959; 1.3% of 110,000 active;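 active means Z score or B-score, a plate-position-corrected score, falls beyond the plate's 99.7% confidence bounds, in either direction; inactive means both scores lie inside the 99.7% bounds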;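 further: scored against the spread of the other compound wells on the same plate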
Target sequence (Q01959 whole entry, looked up): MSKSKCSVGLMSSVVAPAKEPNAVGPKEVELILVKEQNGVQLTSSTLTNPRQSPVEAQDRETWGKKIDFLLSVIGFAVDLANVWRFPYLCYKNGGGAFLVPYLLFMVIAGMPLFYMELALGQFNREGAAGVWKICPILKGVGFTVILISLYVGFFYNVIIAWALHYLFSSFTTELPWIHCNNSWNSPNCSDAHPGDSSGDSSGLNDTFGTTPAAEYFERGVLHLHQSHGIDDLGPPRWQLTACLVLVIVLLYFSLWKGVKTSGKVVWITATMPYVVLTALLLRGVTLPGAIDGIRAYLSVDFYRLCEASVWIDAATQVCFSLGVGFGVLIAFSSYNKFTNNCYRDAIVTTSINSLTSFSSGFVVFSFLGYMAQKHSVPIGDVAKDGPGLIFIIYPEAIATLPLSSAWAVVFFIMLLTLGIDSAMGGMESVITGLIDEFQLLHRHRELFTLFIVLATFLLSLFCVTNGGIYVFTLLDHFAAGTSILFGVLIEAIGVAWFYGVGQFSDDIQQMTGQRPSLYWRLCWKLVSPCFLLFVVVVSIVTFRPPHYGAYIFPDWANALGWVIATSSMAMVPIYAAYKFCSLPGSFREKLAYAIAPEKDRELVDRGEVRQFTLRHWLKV
HCT116 bCat-KO: beta-catenin-lacking colon tumor cell growth suppression. HCT116 beta-catenin knockout viability, CellTiter-Glo, 60 h; hits give low values. viability, % at 10 µM. 1.5% of 140,000 active. AID 818;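 active means viability at or under a set limit, the compound median less 4 SD, cut at about 6% in these data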;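 further: 0% = Hyamine 1622 control at 20 µM and 100% = untreated cell control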
* = called active by the depositor; . = no result given. This is a sample that favours compounds with a hit; in the whole collection about 3.6% have one here.

SMILES	WT yeast gro inh	HCT116 PTEN-null	hDAT+cocaine	HCT116 bCat-KO
CC(C)Cc1nc2oc3c(Cl)ncnc3c2c2c1CCC2	2	0.8*	-0.38	0.9*
Cc1nc2ccccc2nc1CN1CCC(CO)(CC2CCCCO2)CC1 (centres undefined)	4	.	.	.
COC(=O)C1=C(C)NC(C)=C(C(=O)OC)C1c1ccccc1[N+](=O)[O-]	-7	1.9*	0.25	1.6*
Cc1ccc(CNC(=O)c2ccc(Cn3nc(C)c(Cl)c3C)o2)cc1	100*	78	2	72
COc1ccccc1/C=C/C(=O)c1cc(Br)ccc1OC(=O)c1ccco1	.	.	2.6*	.
CCn1c2ccccc2c2cc(CN3CCN(Cc4cc(OC)ccc4O)CC3)ccc21	60*	.	.	.
O=C(O)CCC(=O)c1ccc2c(c1)OCCO2	8	82	-0.22	97
O=C(c1ccc2c3n(nc2c1)-c1ccccc1CO3)N1CCCCC1	.	.	2.6*	.
Cc1ccc(OCCSc2nc(NC(C)C)nc(NC(C)C)n2)cc1	72*	56	.	57
O=C(Nc1ccccc1)c1ccc(Br)o1	13	100	0.53	100
CCCCCCc1cc2cc(C(=O)Nc3ccccc3)c(=O)oc2cc1O	-9	1.7*	.	1.5*
CCn1c(=O)cc(OCC(=O)N(C)C2CCCCC2)c2ccccc21	5	82	2.4*	75
CC(C)NC(=S)N/N=C/C1=CCC2CC1C2(C)C (centres undefined)	73*	60	.	65
N#Cc1nc(-c2cccs2)oc1NCc1ccc2c(c1)OCO2	-9	98	0.14	102
CC(C)CNC(=O)c1ccc(NC(=O)c2cccs2)cc1	-4	103	.	104
Cc1ccc(CNn2cnnc2SCC(=O)NC(C)(C)C)cc1	-8	97	2.2*	88
O=[N+]([O-])c1cccnc1N1CCC(c2cc(-c3ccc(Cl)cc3)n[nH]2)CC1	72*	10	0.079	9
CNC(=O)c1nc(C)n(-c2ccc(Cl)cc2Cl)n1	-17	.	.	.
COc1ccc(-c2c(C#N)c(SCC(=O)Nc3ccccc3)nc3c2CCCC3)cc1	.	.	0.25	.
O=C(COC(=O)CNC(=O)c1ccc2c(c1)OCO2)Nc1ncc(Cl)cc1Cl	-19	.	.	.
CCOC(=O)c1cc2c(ccn2C)n1Cc1ccccc1C	21	86	-0.47	87
COc1ccc2cnn(CCOc3cc(C)ccc3C(C)C)c(=O)c2c1OC	71*	59	.	64
O=C(NC(=S)Nc1ccc(S(=O)(=O)N2CCCCC2)cc1)c1cccs1	26	76	.	81
Cc1nc(SCC(=O)c2cc3ccccc3oc2=O)c(C#N)c(-c2ccccc2)c1C(=O)Nc1ccccc1	-6	1.7*	.	1.4*
O=C(Nc1ccc2c(c1)CCC2)c1ccc(Br)o1	27	67	2.2*	71
SMILES	WT yeast gro inh	HCT116 PTEN-null	hDAT+cocaine	HCT116 bCat-KO
Cc1ccccc1NC(=O)C1CCN(C2=NS(=O)(=O)c3ccccc32)CC1	6	.	.	.
CC(C)Cn1c(N)c(C(=O)COC(=O)C2CC(=O)N(Cc3ccccc3Cl)C2)c(=O)n(C)c1=O (centres undefined)	-4	.	.	.
COC(=O)c1ccc(NC(=O)c2cccc(Cl)c2)o1	18	91	0.74	101
O=C(CS(=O)(=O)c1ccc(Cl)cc1)NCCS(=O)(=O)c1ccc(Cl)cc1	-17	.	.	.
C=CCC(c1ccccc1)N(C(C)=O)c1ccco1 (centres undefined)	2	.	.	.
c1ccc(-c2csc3ncnc(N4CCOCC4)c23)cc1	5	.	.	.
O=C(NCc1ccccn1)[C@H]1C[C@@H]1[C@H](NP(=O)(c1ccccc1)c1ccccc1)c1ccccc1	-10	0.6*	1.1	0.8*
CCc1ccccc1NC(=S)N(Cc1ccco1)C(C)c1cccs1 (centres undefined)	76*	.	.	.
Cc1cc(C)nc(NC(=O)c2c(-c3c(Cl)cccc3Cl)noc2C)n1	6	73	-2.9*	77
Cc1ccc2nc(N3CC(=O)Nc4ccccc43)nc(-c3ccccc3)c2c1	11	1.2*	.	1.4*
CCC(=O)OCCNc1cc(Sc2nc3ccccc3s2)c2nonc2c1[N+](=O)[O-]	95*	3.7*	-0.93	4.1*
FC(F)Sc1ccc(N=C2NN=C(c3ccc4c(c3)OCCO4)CS2)cc1	10	12	0.85	15
O=c1oc2cc(Oc3c([N+](=O)[O-])cc(C(F)(F)F)cc3[N+](=O)[O-])ccc2c2c1CCCC2	62*	92	-0.85	107
N#CCCn1cc(C(=O)N2CCOCC2)c(-c2ccc3c(c2)OCCO3)n1	5	.	.	.
COc1ccc(CCN(Cc2cc3cc(C)cc(C)c3nc2Cl)C(=O)C2CC2)cc1	68*	67	.	69
CCOC(=O)c1ccc(Oc2nc(NC)nc(Nc3ccccc3)n2)cc1	-1	88	-1.1	115
CCOc1ccc(C2CC(c3cccc(OC)c3OC)n3nnnc3N2)cc1Cl (centres undefined)	8	86	-4.3*	83
Fc1cccc(Cn2cc(C(=S)N3CCCCC3)c3ccccc32)c1	76*	77	0.47	83
Clc1ccccc1Cn1c(/C=C/c2ccco2)nc2ccccc21	78*	81	.	75
CCOc1ccccc1NC(=O)NC(=O)N(C)S(=O)(=O)c1ccc(C)cc1	62*	.	.	.
Cc1cc(C)c(S(=O)(=O)Nc2ccc(O)cc2)c(C)c1	10	90	-0.14	88
COc1ccc(N(C)C(=O)CCC(=O)Nc2ccc3nc(N4CCOCC4)cc(C)c3c2)c(OC)c1	-23	71	3.2*	72
Clc1ccc(Cn2nnc(-c3ccc(CN4CCOCC4)cc3)n2)cc1	51	88	1.2	91
CCN1CCN(Cc2nc3c(c(=O)n(C)c(=O)n3C)n2Cc2ccc(Cl)cc2Cl)CC1	14	.	.	.
C[C@H]1COC2=C1C(=O)C(=O)c1c2ccc2c1CCCC2(C)C	74*	.	-0.37	.
SMILES	WT yeast gro inh	HCT116 PTEN-null	hDAT+cocaine	HCT116 bCat-KO
CC[n+]1c(/C=C2\Sc3ccccc3N2C)ccc2cccc(C)c21	64	.	.	.
CC(O)CNc1nc2ccccc2n1CC(=O)N1CCN(Cc2ccccc2)CC1 (centres undefined)	-3	.	.	.
Cc1ccsc1/C=C/c1ccc2cccc(O)c2n1	16	4	-2.3	5.0*
CCC(C)c1ccc(NC(=S)NC2CCN(Cc3ccccc3)CC2)cc1 (centres undefined)	75*	1.1*	.	1.9*
CCC(=O)c1cc(-c2nc3ccccc3n2C)n(C)c1	-17	112	1.2	98
C=CCn1c(N)nc2ccccc21	0	96	-2.6*	101
CCc1ccc(C(=O)N2CCN(c3ccc(F)cc3)CC2)s1	30	97	2*	101
COc1ccc(C(=O)/C=C/c2ccc(O)cc2)c(O)c1CC=C(C)C	87*	74	-0.9	82
CC(C)CN1C(=S)SC(C)(C)C1n1oc(=O)n(-c2ccccc2)c1=O (centres undefined)	51	53	.	47
C[C@@H]1CN(C(=O)c2nc3ccc(Cl)cn3c2CN2CCc3sccc3C2)C[C@H](C)O1	12	.	.	.
Cc1ccccc1C(=O)Nc1cc(S(=O)(=O)N2CCCCC2)ccc1N1CCN(C)CC1	-8	83	.	78
COc1ccc(C(=O)c2ccccc2)c(OCC(=O)NC2CC2)c1	-49	.	.	.
O=C(Nc1ccc(N2CCCC2)c(Cl)c1)c1ccc([N+](=O)[O-])o1	86*	.	.	.
